# Screening results: PubChem BioAssay, several laboratories
# A selection: hits, their analogues and other compounds. The true share with any hit is near 4.1%.
# Peg3 prom inh = Peg3 promoter-driven luciferase inhibitors, primary screen, cell-based, HeLa, luciferase luminescence. HeLa PEG-Prom luciferase reporter, overnight. inhibition, % at 20 µM. actives 1.7% (n = 360,000). AID 588405, 2011;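 active means inhibition of at least 50% at 20 µM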
# MITF TRPM1 inh = inhibitors of MITF-dependent TRPM1 promoter reporter, primary screen, cell-based, SK-MEL-5, single point, luciferase. SK-MEL-5 TRPM1 promoter luciferase, 24 h. inhibition, % at 12.5 µM. actives 0.83% (n = 330,000);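 active means mean inhibition across replicates of 60% or more, whatever share of single replicates reaches that level; inconclusive means some that reach 60%, reason not given; inactive means mean inhibition across replicates below 60%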
# TROY signal inh = inhibitors of TROY-driven NF-kB signaling, primary screen, Q293 LMP1-TROYcd cells, NF-kB luciferase, uHTS. Q293 LMP1-TROYcd NF-kB luciferase reporter, 4 h. inhibition, % at 10 µM. actives 0.98% (n = 360,000). AID 1347056, 2019;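 active means compounds whose plate-normalised and pattern-corrected inhibition of the luciferase reporter signal at the single screening dose is 50% or more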
# Shn3 inh set2 = reduction of Shn3 3'UTR firefly luciferase signal, primary screen, Schnurri-3 inhibitor project, cell-based, Clone20 osteoblasts, set 2; AID 588674, 2011; Clone20 osteoblast Shn3 3'UTR firefly luciferase, 24 h; inhibition, % at 12.5 µM; actives 0.52% (n = 360,000);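 active means mean inhibition of at least 75% with every replicate also reaching 75%; inconclusive means mean inhibition at least 75% but some replicate below; inactive means mean inhibition below 75%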;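 further: 0% = median of neutral control wells and 100% = pilot-screen positive control compound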
# LMP1 NFkB inh = EBV LMP1-driven NF-kappaB luciferase reporter inhibitors, primary screen, cell-based, luminescence, single point; LMP1-induced NF-kappaB luciferase reporter cells; inhibition, % at 12.5 µM; actives 0.69% (n = 350,000); in the data active means inhibition above about 41%; inconclusive means no clear call, values can overlap the other calls;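 further: 0% = neutral control wells and 100% = reference inhibitor control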
# TWEAK Fn14 block = inhibitors of TWEAK-Fn14 signaling, primary screen, luciferase reporter cells, uHTS. TWEAK-stimulated Fn14 reporter cells, luciferase luminescence, 8 h. actives 2% (n = 360,000). AID 1159606, 2016. inhibition, % at 10 µM; in the data active means inhibition above about 50%
# * hit, by the source's call; ? = inconclusive; · = no result shown.
SMILES,Peg3 prom inh,MITF TRPM1 inh,TROY signal inh,Shn3 inh set2,LMP1 NFkB inh,TWEAK Fn14 block
Cc1c(F)cccc1NC(=O)CCCCCC1NC(=O)NC1C (configuration not stated),15,-3,19,-37,-4,20
COc1cc(C=c2c3ccccc3n3c2cc(-c2ccccc2)[n+]3C)cc(OC)c1OC,38,65*,8,0,7,17
CCOCCCNC1=C(Cl)C(=O)c2ccccc2C1=O,-93,30,-29,-12,-6,-1
CC(O)C(=O)N/N=C/c1cccc2ccccc12 (configuration not stated),-21,12,-8,1,-13,1
CCOc1ccc(OCc2ccc(C(=O)O)o2)cc1,45,45,-49,8,5,52*
CCNC(=O)NC(=O)CN(C)c1ccccc1,11,2,-3,7,-11,26
Cc1ccccc1N(C=O)c1ccccc1C,3,-9,14,0,-1,2
CN(C)S(=O)(=O)c1ccc(N2CCCC2)c(C(=O)NC2CCC(O)CC2)c1 (configuration not stated),1,9,-8,-21,3,10
COC(=O)[C@@]1(Cc2ccc(F)cc2)[C@H]2c3cc(C(=O)N4CCCC4)n(CCCNc4ncc(C(F)(F)F)cc4Cl)c3C[C@H]2CN1C(=O)c1ccccc1,20,8,8,-103,45*,19
CCCOc1ccc(Br)cc1/C=N/NC(=O)c1cc(OC)c(OC)c(OC)c1,25,9,-1,-1,2,35
CCOC(=O)c1ccc(NC(=O)CSc2nc(N3CCOCC3)nc(N3CCOCC3)n2)cc1,23,24,9,16,66*,-35
CCCN(CC1CC1)c1nc(C)nc(Nc2c(Cl)cc(Cl)cc2Cl)c1Cl,4,10,-3,21,78*,15
CCNC(=S)NNC(=O)c1ccccn1,2,12,8,5,1,-15
COC(=O)c1ccc(CN(C(=O)N2CCN(C)CC2)S(=O)(=O)c2ccc(C)cc2)cc1,-13,6,-13,8,-1,7
CCN(CC)S(=O)(=O)c1cc(OC)ccc1N=Nc1ccc(O)c2ncccc12,42,71*,10,90*,-1,30
COc1ccc([N+](=O)[O-])cc1NC(=O)C(C)N1CCN(C(=O)c2ccco2)CC1 (configuration not stated),6,-3,8,-26,7,-16
Cn1cnc2nc(Cl)nc(Cl)c21,6,18,18,20,17,54*
COc1ccc(NC(=O)COc2ccccc2Cc2ccccc2)cc1S(N)(=O)=O,24,15,31,36,26,15
O=C(NCCN1C(=O)S/C(=C/c2cccnc2)C1=O)c1ccc(S(=O)(=O)N2CCCC2)cc1,11,-4,-22,11,-7,9
CCC[C@@H](CNC)NC[C@H](Cc1ccccc1)NCCCCc1ccccc1,99*,94*,-21,49,-12,-41
CCOC(=O)C1CCN(C(=O)COc2ccc(Br)cc2Br)CC1,5,-1,-6,-10,-2,-7
COc1ccc(Cc2nc(-c3ccncc3)no2)cc1,-81,-14,50*,-1,-4,36
COC(=O)C1=C(C(=O)OC)[C@@H]2N(C)c3ccccc3[C@@]23C[C@@H](C(=O)OC)N(C(=O)c2cccs2)C3=N1,36,0,24,-9,-1,25
O=C(C[C@@H]1C/C=C\C[C@@H](NC(=O)OCC2c3ccccc3-c3ccccc32)C(=O)OC[C@@H](Cc2ccccc2)NC1=O)NCCO,22,-4,3,58,9,-6
COc1ccc(-c2cc(C)nc3c(-c4ccccc4)cnn23)cc1,-219,-17,66*,-21,-30,65*
SMILES,Peg3 prom inh,MITF TRPM1 inh,TROY signal inh,Shn3 inh set2,LMP1 NFkB inh,TWEAK Fn14 block
Cc1c(C(=O)Nc2ccc(F)cc2)oc2ccc(S(=O)(=O)N3CC(C)CC(C)C3)cc12 (configuration not stated),34,45,29,76,13,54*
CN(CC(O)COc1ccccc1F)C1CCCCC1 (configuration not stated),14,-1,-3,11,-4,1
COc1ccc(C2=NOC(C)(c3nnc(-c4ccccc4)o3)C2)cc1 (configuration not stated),-4,-18,-1,0,2,-7
Nc1nc(=S)c2[nH]cnc2[nH]1,63*,78*,-11,-4,85*,25
C[C@H](CO)N1C[C@H](C)[C@H](CN(C)Cc2cncnc2)Oc2cc(Br)ccc2S1(=O)=O,1,·,12,-4,6,0
COc1ccc(Cn2c(C)nc3c(c2=O)c2nc4ccccc4nc2n3Cc2ccco2)cc1,34,?,9,62,13,52*
CCCCC1(Cc2ccc([N+](=O)[O-])cc2)C(=O)N(c2ccccc2)N(c2ccccc2)C1=O,28,18,37,92*,27,41
COC(=O)c1c(-c2ccc(OC)c(OC)c2)csc1N,-9,6,-1,17,-8,11
CCCNC(=O)COC(=O)c1ccc(-c2ccccc2)cc1,-2,13,-3,-23,-4,-12
NC(COCc1ccccc1)c1csc(NC(=O)Nc2cccc(C(F)(F)F)c2)n1 (configuration not stated),100*,·,-1,59,·,-15
O=C(c1ccc(O)c(Br)c1)c1cc(Br)ccc1O,36,9,50*,-7,-3,50
O=C(NC1CC1)c1ccc(CSCc2ccccc2Cl)o1,-51,-7,-1,-4,8,40
COC(=O)CC(NC(=O)c1ccc(C)cc1)c1ccccc1 (configuration not stated),-136,-24,-36,-46,-22,-21
CCn1cc(C(=O)NCCCN2CC(C)CC(C)C2)c(=O)c2cc(S(=O)(=O)N(C)C3CCCCC3)ccc21 (configuration not stated),73*,-7,-12,-21,3,-12
N#Cc1cc2c(nc1SCC(N)=O)CCCCC2,-217,-77,-2,-34,3,-4
O=C(N/N=C/c1ccc(-c2ccc(Cl)c(C(=O)O)c2)o1)c1cc2c(ccc3ccccc32)o1,-11,8,7,-13,-3,14
CC1(C)c2[nH]c3ccccc3c2C[C@H]2C(=O)N(Cc3cccc(F)c3)C(=O)N21,35,35,29,3,-13,51*
